System: IRAK3
Conditions: concentration: 1 μM,replicates: in singlicate; n = 1
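Also: KINOMEscan kinase panel screen.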

Compound | %Inh [%]
Cn1ccc2ncnc(Oc3ccc(NC(=O)Nc4cc(C(C)(C)C)on4)c(Cl)c3)c21 | 17
COC(=O)c1cccc(NC(=O)NC2CCN(c3ccnc(Nc4cc(OC)c(OC)c(OC)c4)n3)C2)c1 (stereo not shown) [GSK1379767] | 79
O=C(Nc1ccccc1)c1cccc(Oc2ccc3nccn3n2)c1 | 3

System: IRAK4
Conditions: concentration: 1 μM,replicates: in singlicate; n = 1

Compound | %Inh [%]
Cn1ccc2ncnc(Oc3ccc(NC(=O)Nc4cnn(C(C)(C)C)c4)c(Cl)c3)c21 | 20
COc1cc2ncn(-c3cc(OCC4CCCCC4)c(C(N)=O)s3)c2cc1OC [GSK204559] | 9
COc1cccc(CNC(=O)NC2CCN(c3ccnc(Nc4cc(OC)c(OC)c(OC)c4)n3)C2)c1 (stereo not shown) [GSK1379765] | 27
Cn1ccc2ncnc(Oc3ccc(NC(=O)Nc4cccc(C(F)(F)F)c4)c(F)c3)c21 | 0
CNC(=O)c1ccccc1Nc1nc(Nc2cccc(CS(C)(=O)=O)c2)ncc1C.O=CO [GSK1520489] | 98.1
C[C@@H](Oc1cc(-n2cnc3cc(-c4cnn(C)c4)ccc32)sc1C(N)=O)c1ccccc1Cl [GSK580432] | 25
COc1cc(Nc2nccc(N3CCC(NC(=O)c4cccc(C#N)c4)C3)n2)cc(OC)c1OC (stereo not shown) [GSK1379751] | 15
Cc1ccn2nc(-c3ccc(F)cc3)c(-c3ccncc3)c2c1.Cl [GW457859] | 0
CN1CCN(CCNc2nc3cc(Oc4ccc(NC(=O)Nc5cc(C(F)(F)F)ccc5F)cc4)ccc3[nH]2)CC1.Cl.Cl [GW768504] | 0
NC(=O)c1ccc(-c2cc3ncnc(SCC(=O)O)c3s2)cc1 | 0
CC(=O)c1c(-c2ccncc2)[nH]c(-c2ccncc2)c1C [GW493036] | 32
O=C(Nc1cccc(C(F)(F)F)c1)c1cccc(Oc2ccc3nccn3n2)c1 | 13
CC(=O)Nc1nc2cnc(Nc3cc(NC(=O)c4cccc(CC(C)(C)C#N)c4)ccc3C)nc2s1 | 8
COc1ccc(Nc2nccc(N3CCC(NC(=O)c4cccc(C#N)c4)C3)n2)cc1 (stereo not shown) [GSK1379730] | 3
Cl.c1ccc(Oc2ccc(Nc3ccnc4cc(-c5ccc(CN6CCNCC6)o5)ccc34)cc2)nc1 [GW567142] | 5
O=C(Nc1ccc(Oc2ccc3nc(NC(=O)C4CC4)cn3n2)c(F)c1)c1cccn(-c2ccccc2)c1=O | 0
Cl.Cl.NC[C@H](CC1CCCCC1)NC(=O)c1ccc(-c2ccnc3[nH]ccc23)s1 [GSK1581428] | 6
COC(=O)Nc1nc2cc(Oc3ccc(NC(=O)Nc4cc(C(F)(F)F)ccc4Cl)cc3)ccc2[nH]1.Cl [GW697465] | 8
CC(C(=O)NC1CCN(c2ccnc(Nc3ccc(F)cc3)n2)C1)c1ccc(Cl)cc1 (stereo not shown) [GSK1379713] | 0

Compound | %Inh [%]
O=C(NCC1CC1)c1ccc(-c2cc(C(=O)NC3CC3)ccc2F)cc1 [GW810445] | 0
CCN1CCN(CCCC(=O)Nc2n[nH]c3nc(-c4ccc(O)cc4)c(Br)cc23)CC1 [SB-731579] | 0
Cc1nnc(-c2ccc3occ(-c4ccc(S(C)=O)cc4)c3n2)o1 (stereo not shown) | 0
CC(C)S(=O)(=O)N1CCN(Cc2ccc3c(c2)nc(NC(=O)c2ccsc2)n3C[C@H](O)c2ccccc2)CC1 [GW635815] | 80
Cn1ccc2ncnc(Oc3ccc(NC(=O)Nc4cccc(C(F)(F)F)c4)c(Cl)c3)c21 | 0
Cn1ccc2ncnc(Oc3ccc(NC(=O)Nc4ccnc(C(F)(F)F)c4)c(Cl)c3)c21 | 12
Cc1cccc2c(-c3ccncc3)c(-c3ccc(F)cc3)nn12.Cl [GW461487] | 0
Cc1ccc2c(-c3ccnc(Nc4ccc(C(F)(F)F)cc4)n3)cnn2n1 [GW819776] | 0
Cc1n[nH]c2cc(Nc3ccnc(Nc4cccc(CN5CCOCC5)c4)n3)ccc12 [GW682569] | 87
CCn1c(-c2nonc2N)nc2cncc(Br)c21 [SB-738004] | 0
CN1CCN(CCCNc2nccc(-c3c(-c4ccc(F)cc4)nn4cc(C(N)=O)ccc34)n2)CC1 [GW622475] | 11
Nc1nccc(-c2ccc3c(N)n[nH]c3c2)n1 [GSK1034945] | 23
Cc1ccc(C(=O)Nc2ccc(Oc3ccc4nc(NC(=O)C5CC5)cn4c3)c(F)c2)c(=O)n1-c1ccccc1 | 0
Cn1ccc2ncnc(Oc3ccc(NC(=O)Nc4cncc(C(F)(F)F)c4)c(Cl)c3)c21 | 0
NC(=O)Nc1sc(-c2ccc(F)cc2)cc1C(N)=O [GW789449] | 12
Cn1ccc2ncnc(Oc3ccc(NC(=O)Nc4cc(C(C)(C)C)on4)c(Cl)c3)c21 | 33
COC(=O)c1cccc(NC(=O)NC2CCN(c3ccnc(Nc4cc(OC)c(OC)c(OC)c4)n3)C2)c1 (stereo not shown) [GSK1379767] | 11
O=C(Nc1ccccc1)c1cccc(Oc2ccc3nccn3n2)c1 | 21

— article PMC5540273 (PLoS ONE, 2017)
